From the supplement of paper PMC10646978
± gives the standard deviation.

Legend:
Details in all cases: modulator concentration 10 µM
[1] = system: RAW-Dual (murine macrophage reporter line); test: NF-kB reporter (SEAP) activity fold change vs agonist alone; higher = enhanced NF-kB activity
Outline: (§1)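 Compound reached 10 μM final in each well by pin transfer, onto RAW-Dual murine macrophage reporter cells seeded at 50 000 per well in 384-well plates. After 1 hour at 37 °C, the cells were stimulated overnight with a PRR agonist. SEAP in the supernatant was read with QUANTI-Blue at 620 nm absorbance for NF-κB, and Lucia luciferase was read with QUANTI-Luc luminescence for IRF. Each signal was turned into fold change against the mean agonist-only control on the same plate, and two replicate plates were averaged with propagated errors.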

[2] = system: RAW-Dual (murine macrophage reporter line); test: IRF reporter (Lucia luciferase) activity fold change vs agonist alone; higher = enhanced IRF activity
Outline: as §1

[3] = system: RAW-Dual (murine macrophage reporter line); test: viability score (confluency relative to resting cells, overnight) (fraction); higher = more viable, active = viable (0.7 or more)
Outline: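 RAW-Dual macrophages in 384-well plates were treated overnight with compound at 10 μM final. IncuCyte imaging recorded confluency, and IncuCyte software built two confluency masks across every imaged well. The viability score expresses confluency relative to resting cells and was judged against a cutoff, which a compound met only if both masks exceeded 70% of resting cells.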

[4] = agonist: CpG ODN 1826 0.5 ug/mL

Row | Structure (SMILES) | NF-kB reporter [1, 4] | NF-kB reporter ([1]; agonist: LPS 0.1 ug/mL) | NF-kB reporter ([1]; agonist: MPLA […]) | IRF reporter ([2]; agonist: 3'3'-cGAMP 10 ug/mL) | IRF reporter ([2]; agonist: LPS 0.1 ug/mL) | IRF reporter ([2]; agonist: MPLA […]) | viability score [3]
1 | O=[N+]([O-])c1ccc(Nc2ccccc2O)c2nonc12 | 1.74 ± 0.097 | 1.21 ± 0.088 | 1.7 ± 0.099 | 0.69 ± 0.023 | 1.55 ± 0.11 | 1.28 ± 0.17 | 0.9 (active)
2 | Br.O=S(=O)(c1ccc(-c2csc(Nc3ccc(Br)cc3)n2)cc1)N1CCOCC1 | 0.967 ± 0.084 | 1.08 ± 0.091 | 1.1 ± 0.046 | 0.951 ± 0.17 | 1.14 ± 0.049 | 0.903 ± 0.059 | 0.999 (active)
3 | O=C(O)CCCCC1CCSS1 (configuration not stated) | 0.761 ± 0.034 | 0.968 ± 0.077 | 1.05 ± 0.056 | 1.03 ± 0.047 | 1.33 ± 0.33 | 1.51 ± 0.52 | 0.978 (active)
4 | O=C(Oc1ccc(Cl)c2cccnc12)c1cccc(Cl)c1 | 0.981 ± 0.16 | 1.05 ± 0.093 | 0.926 ± 0.11 | 0.994 ± 0.032 | 1.41 ± 0.21 | 1.45 ± 0.15 | 1 (active)
5 | CNC(=O)C(=O)Nc1cc(Cl)ccc1C | 1.07 ± 0.18 | 1 ± 0.078 | 0.912 ± 0.08 | 1.01 ± 0.042 | 1.25 ± 0.15 | 1.3 ± 0.19 | 1 (active)
6 | COc1ccc(NCN2C(=O)c3ccccc3C2=O)c(OC)c1 | 0.844 ± 0.066 | 0.972 ± 0.058 | 1.08 ± 0.1 | 0.911 ± 0.044 | 1.42 ± 0.084 | 1.61 ± 0.21 | 0.991 (active)
7 | CNC(CC(=O)O)C(=O)O (configuration not stated) | 0.986 ± 0.073 | 1.08 ± 0.073 | 0.978 ± 0.028 | 0.943 ± 0.054 | 0.942 ± 0.094 | 0.948 ± 0.078 | 1 (active)
8 | NC(=O)Cn1c(COc2ccccc2Cl)nc2ccccc21 | 1.35 ± 0.32 | 1.03 ± 0.051 | 0.96 ± 0.07 | 1.01 ± 0.034 | 1.26 ± 0.16 | 1.27 ± 0.21 | 0.994 (active)
9 | CN(C)c1ccc(C=C2C(=O)C(=O)c3ccccc32)cc1Br | 0.989 ± 0.098 | 0.947 ± 0.15 | 0.999 ± 0.036 | 1.02 ± 0.21 | 1 ± 0.043 | 1 ± 0.16 | 1 (active)
10 | COc1ccccc1C=C(C#N)c1nc(-c2cc3cc(Br)ccc3oc2=O)cs1 | 0.951 ± 0.08 | 0.962 ± 0.075 | 0.943 ± 0.089 | 0.972 ± 0.069 | 1.31 ± 0.18 | 1.58 ± 0.27 | 1.02 (active)
11 | O=C(NCCSC1CCOCC1)c1ccc(Cl)s1 | 1.21 ± 0.069 | 0.992 ± 0.1 | 1.02 ± 0.036 | 0.898 ± 0.055 | 1.03 ± 0.054 | 1.13 ± 0.14 | 1 (active)
12 | COc1cc(NC(=O)COc2ccc(C(C)C)c(C)c2)c(OC)cc1Cl | 0.818 ± 0.038 | 1.04 ± 0.1 | 1.71 ± 0.75 | 1.01 ± 0.047 | 1.25 ± 0.19 | 1.28 ± 0.39 | 0.96 (active)
13 | Br.O=S(=O)(c1ccc(-c2csc(Nc3ccc(Cl)cc3)n2)cc1)N1CCOCC1 | 0.997 ± 0.09 | 1.09 ± 0.071 | 1.09 ± 0.038 | 0.907 ± 0.17 | 1.11 ± 0.046 | 1.06 ± 0.1 | 0.995 (active)
14 | CC1=NN(c2ccc(C)cc2)C(=O)C1=Cc1c(C)nn(-c2ccc(C)cc2C)c1O | 1.03 ± 0.08 | 0.922 ± 0.089 | 1.02 ± 0.096 | 0.986 ± 0.046 | 1.21 ± 0.2 | 1.26 ± 0.19 | 1.03 (active)
15 | O=Cc1cn(CCOc2ccc(Br)cc2)c2ccccc12 | 1.25 ± 0.13 | 1.06 ± 0.054 | 1.59 ± 0.22 | 0.684 ± 0.033 | 0.674 ± 0.043 | 0.67 ± 0.085 | 0.977 (active)
16 | Cl.Fc1ccc([C@@H]2CCNC[C@H]2COc2ccc3c(c2)OCO3)cc1 | 0.575 ± 0.05 | 1 ± 0.051 | 1.23 ± 0.069 | 1.11 ± 0.072 | 1.05 ± 0.055 | 1.04 ± 0.2 | 0.253 (inactive)
17 | CCN1CC(CCN2CCOCC2)C(c2ccccc2)(c2ccccc2)C1=O (configuration not stated) | 1.18 ± 0.32 | 1.04 ± 0.072 | 1.05 ± 0.067 | 0.874 ± 0.03 | 1.28 ± 0.14 | 1.29 ± 0.24 | 1.01 (active)
18 | Cl.Nc1ccn([C@@H]2O[C@H](CO)[C@@H](O)[C@@H]2O)c(=O)n1 | 1.61 ± 0.12 | 1.13 ± 0.068 | 1.06 ± 0.047 | 0.87 ± 0.13 | 1.03 ± 0.1 | 0.8 ± 0.079 | 0.579 (inactive)
19 | CN1C(C(=O)Nc2ccccn2)=C(O)c2sc(Cl)cc2S1(=O)=O | 0.744 ± 0.047 | 0.896 ± 0.094 | 1.08 ± 0.11 | 0.955 ± 0.043 | 1.43 ± 0.22 | 1.72 ± 0.59 | 0.967 (active)
20 | O=C1c2ccccc2C(=O)C1c1ccccc1 | 1.36 ± 0.21 | 1.01 ± 0.085 | 1.32 ± 0.15 | 0.856 ± 0.03 | 1.18 ± 0.1 | 0.968 ± 0.14 | 0.996 (active)
21 | O=C(c1ccco1)c1nc2c(n1O)CCCCC2 | 1.12 ± 0.073 | 0.995 ± 0.089 | 1.03 ± 0.028 | 0.998 ± 0.07 | 0.971 ± 0.078 | 1.03 ± 0.1 | 1 (active)
22 | COc1cc2nc(N3CCN(C(=O)c4ccco4)CC3)nc(N)c2cc1OC [Prestw-947] | 0.258 ± 0.041 | 1.09 ± 0.083 | 1.14 ± 0.11 | 1.59 ± 0.049 | 1.28 ± 0.18 | 1.48 ± 0.33 | 0.971 (active)
23 | COCCCC/C(=N\OCCN)c1ccc(C(F)(F)F)cc1.O=C(O)/C=C\C(=O)O | 0.903 ± 0.072 | 0.902 ± 0.042 | 1.23 ± 0.15 | 0.829 ± 0.04 | 1.42 ± 0.083 | 1.67 ± 0.14 | 0.985 (active)
24 | CCc1cccc2c3c([nH]c12)C(CC)(CC(=O)O)OCC3 (configuration not stated) [Prestw-231] | 0.957 ± 0.25 | 0.995 ± 0.066 | 1.19 ± 0.15 | 0.926 ± 0.039 | 1.24 ± 0.15 | 1.32 ± 0.24 | 0.989 (active)
25 | O=C(O)c1cc(Nc2ccnc3cc(Cl)ccc23)ccc1O | 1.04 ± 0.082 | 1.02 ± 0.088 | 0.932 ± 0.044 | 0.963 ± 0.05 | 1.02 ± 0.056 | 0.96 ± 0.18 | 1 (active)
26 | O=c1cc2c(nn1CC1CCN(CC3(O)CCOCC3)CC1)CCCC2 | 1.08 ± 0.1 | 0.988 ± 0.099 | 0.918 ± 0.066 | 1.08 ± 0.063 | 1.21 ± 0.075 | 1.04 ± 0.17 | 1.01 (active)
